Shown are actives, neighbours in structure and some others; about 3.5% of the full set was active somewhere.
TEAD-YAP inh – TEAD-YAP interaction inhibition; HEK-TIYL cells, TEAD-Gal4/YAP UAS-luciferase luminescence; inhibition, % at 9.12 µM; actives 1.4% (n = 640,000); AID 1259422; in the data active means inhibition above about 32%
FBW7 activator – human FBW7 E3 ligase activation, primary screen; Q969H0; AlphaScreen FBW7–phospho-cyclin E peptide binding, activator screen; normalized activity (activation), % at 26.1 µM; actives 0.13% (n = 650,000); AID 1259310; in the data active means normalized activity above about 1.9%;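 further: purified mutant Fbw7 with reduced substrate affinity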
GPR151 activ – human GPR151 activation | Q8TDV0 | PathHunter beta-arrestin GPR151 cells, luminescence | activation, % at 11.2 µM | actives 1% (n = 650,000); in the data active means activation above about 4.9%
MITF primary – human MITF inhibition, primary screen; O75030; inhibition, % at 2.6 µM; AID 1259374; AlphaScreen MITF homodimerization, bead proximity signal; actives 0.91% (n = 650,000); in the data active means inhibition above about 50%
Target sequence (O75030 whole entry, looked up): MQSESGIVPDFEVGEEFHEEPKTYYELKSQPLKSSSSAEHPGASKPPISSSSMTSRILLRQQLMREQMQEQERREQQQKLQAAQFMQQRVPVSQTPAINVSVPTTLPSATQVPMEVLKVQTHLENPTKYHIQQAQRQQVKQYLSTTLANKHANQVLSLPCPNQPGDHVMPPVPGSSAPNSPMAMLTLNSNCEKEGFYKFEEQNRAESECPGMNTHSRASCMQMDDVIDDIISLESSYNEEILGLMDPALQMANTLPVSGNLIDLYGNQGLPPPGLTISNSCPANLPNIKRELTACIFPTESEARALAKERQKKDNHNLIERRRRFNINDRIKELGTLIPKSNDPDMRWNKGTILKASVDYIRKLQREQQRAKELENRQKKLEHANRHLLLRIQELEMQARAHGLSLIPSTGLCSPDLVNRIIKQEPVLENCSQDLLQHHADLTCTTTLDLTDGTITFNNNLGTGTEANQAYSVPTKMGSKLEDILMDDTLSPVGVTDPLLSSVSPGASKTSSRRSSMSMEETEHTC
A number is an active result; - = inactive.

SMILES	TEAD-YAP inh	FBW7 activator	GPR151 activ	MITF primary
COc1ccccc1NC(=O)N1CCC(c2nc3ccc(Cl)cc3[nH]2)CC1	80	-	-	-
NCCCC[C@@H]1NC(=O)[C@H]2CN(Cc3nc(-c4ccccc4)cs3)CCN2C1=O	-	-	-	-
Cn1nc(CC(=O)Nc2cccc(F)c2)c2ccccc2c1=O	34	-	-	-
COc1ccc(C(=O)n2nc(N)c3cc4cc(OC)ccc4nc32)cc1	44.2	-	-	-
CC(Oc1cccc(Cl)c1)C(=O)Nc1ccc(F)c([N+](=O)[O-])c1 (stereo not given)	34	-	-	-
Cc1ccc(-c2nnc(Cc3ccc([N+](=O)[O-])cc3)o2)cc1	61	-	-	-
Cc1cc(NCCO)nc(Nc2ccc(-n3ccnc3)cc2)n1	-	-	-	-
Cc1cccc(NC(=O)CSc2nc3c(c(=O)n2C)SCC3)c1C	37.1	-	-	-
C/C(=N\Nc1ccccc1Cl)c1ccccn1	-	-	-	-
O=C(Nc1ccc(-c2ccc([N+](=O)[O-])cc2)cc1)c1ccc(Br)cc1	-	-	-	-
Cc1ncn(-c2ccc(Nc3ncc4cccc(-n5cccn5)c4n3)cc2)n1	43	-	-	-
N#Cc1cc(-c2ccnc(Nc3cccc(NC(=O)N4CCCC4)c3)n2)ccc1N1CCCC1	45	-	-	-
COc1ccc(OCc2nc3c4cc(OC)c(OC)cc4nc(=S)n3[nH]2)cc1	-	-	-	-
COc1cccc(/C=N/NC(=O)c2cccc(Cn3nc(C)cc3C)c2)c1O	-	-	-	56.7
CCCC(=O)NC(c1cccc(F)c1)c1ccc2cccnc2c1O (stereo not given)	50	-	-	-
CCCCP(=Nc1ccccc1)(N(CC)CC)N(CC)CC	92.1	-	-	-
CC(=O)c1ccc2c(c1)[nH]c1cc(C(C)=O)ccc12	46.3	-	-	-
O=C(c1ccccc1[N+](=O)[O-])N1CCN(Cc2ccc3c(c2)OCO3)CC1	-	-	-	-
CCCCOc1ccc(/C=N\NC(=O)C(OC)c2ccccc2)cc1 (stereo not given)	-	-	-	-
CC(=O)Nc1cccc(-c2cnc3ccc(NCc4ccc(S(N)(=O)=O)cc4)nn23)c1	-	-	-	-
Cc1ccc(/C=N/NC(=O)C2COc3ccccc3O2)c(O)c1 (stereo not given)	53	-	-	-
c1ccc(Nc2nc(N3CCc4ccccc4C3)nc3c2ncn3C2CCCCC2)cc1	32	-	-	-
CC[n+]1c(-c2ccc(C)cc2)csc1Nc1c(C)cc(C)cc1C	-	-	-	-
Cc1cnc(NC(=O)c2ccccc2F)s1	64.0	-	-	-
N#CC1=C(N)N(c2sc3c(c2C#N)CCCCC3)C2=C(C(=O)CCC2)C1c1cccs1 (stereo not given)	52.7	-	-	-
SMILES	TEAD-YAP inh	FBW7 activator	GPR151 activ	MITF primary
O=C(c1ccc(Cl)cc1)c1ccc(NC(=O)c2cc(Br)cc(Br)c2O)cc1Cl	-	-	-	-
Nc1ccc(Oc2ccc3c(c2)C(=O)N(CCO)C3=O)cc1	42.2	-	-	-
c1cnn(CCCNc2nncc(-c3ccc4c(c3)OCO4)n2)c1	85	-	-	-
C=CCNC(=S)NNC(=O)CSc1nc2ccccc2[nH]1	-	-	-	-
c1ccc2c(c1)CC(c1nc3ccc(-c4ccncc4)cc3[nH]1)CCO2 (stereo not given)	41	-	-	-
Cc1cc(OC(C)C(=O)N2CCOCC2)cc(C)c1Cl (stereo not given)	-	-	-	-
CN(C)C(=O)c1cc(CNCc2cccc(Cl)c2)cc(NC(=O)c2ccccn2)c1	-	-	-	-
Cc1cnc(Nc2ccc(N3CCOCC3)cc2)nc1NCCN1CCOCC1	-	-	-	-
CC(C)n1c(Nc2ccc(-n3ccnc3)cc2)nc2c(Nc3ccccc3)ncnc21	49	-	-	-
NC(=O)c1ccc(NC(=O)COC(=O)c2cc3c(s2)CCC3)cc1	-	-	-	-
CCOC(=O)NC(c1ccc(OC)cc1)C(C(=O)OCC)C(=O)c1ccccc1 (stereo not given)	-	-	-	-
CCOc1ccccc1N1CCN(C(=O)c2cc(OC)c(OC)c(OC)c2)CC1	64	-	-	-
CS(=O)(=O)N(CC(=O)N/N=C/c1cc(Cl)cc(Cl)c1O)c1ccccc1	58.4	-	-	-
Cc1cccc2sc(NC(=O)CSc3nnnn3-c3ccccc3)nc12	-	2.0	-	-
CCN1/C(=C/c2scc(-c3ccccc3)[n+]2C)C=Cc2cc(C)ccc21	79.8	-	-	-
COc1ccc(OCCCCCNCCO)cc1	-	-	-	-
CCN(CC)C(=O)C1CCCN(Cc2cccc(C)c2)C1 (stereo not given)	-	-	-	-
Cc1ccc2nc(-c3cc(N)ccc3O)oc2c1	-	-	-	-
CC(C)N(CCNc1nc(Nc2cnccn2)nc2c1ncn2-c1ccsc1)C(C)C	39	-	-	-
CC1=CC(=O)C(N2CCc3ccccc3C2)=CC1=O	-	-	-	-
Cn1cc(CN[C@H]2C[C@H]3C(=O)N[C@@H](CO)C(=O)N3C2)c(-c2ccccc2)n1	-	-	-	-
Cc1nc2ccc(S(=O)(=O)NCc3ccc(F)cc3)cc2o1	-	-	-	-
COc1ccc(CCNc2ncnc3ccc(I)cc23)cc1OC	74	-	-	-
Nc1cc(-c2ccccc2)nn1Cc1cccc(Cl)c1	-	-	-	-
COc1ccccc1CNS(=O)(=O)c1ccc(F)c(C(=O)Nc2ccc(Cl)cc2)c1	-	-	-	-
SMILES	TEAD-YAP inh	FBW7 activator	GPR151 activ	MITF primary
CC[n+]1ccc(/C=C2\C=Cc3ccccc3N2C)cc1	85.4	-	-	-
CSc1cccc(NC(=O)CN(c2ccc3c(c2)OCO3)S(C)(=O)=O)c1	-	-	-	-
O=C(COc1ccccc1)Nc1ccc(N2CCC(NCc3ccccc3)CC2)cc1	33.6	-	-	-
CC1=NN(c2ccc(Br)cc2)C(=O)/C1=C\c1ccc(-c2c(Br)cc([N+](=O)[O-])cc2Br)o1	-	-	-	-
CCc1ccc(C(=O)Nc2ccc(Br)cn2)cc1	38	-	-	-
O=C(Oc1cccnc1)c1ccco1	-	-	-	-
Nc1cc(N)cc(C(=O)Nc2nccs2)c1	-	-	-	-
O=C1N[C@@H](Cc2cnc[nH]2)C(=O)N2CCN(C(=O)c3cc(F)ccc3F)C[C@H]12	-	-	-	-
COc1ccc(Cl)cc1NC(=O)CSc1ncn[nH]1	-	-	-	-
CN1C(=O)CCC12CCN(C(=O)C1CCCc3c1[nH]c1ccccc31)CC2 (stereo not given)	-	-	-	-
N[C@@H](Cc1ccc(Cl)cc1)c1nc2ccc(-c3cn[nH]c3)cc2c(=O)[nH]1	86	-	-	-
